# PfHsp90 yeast 2: growth inhibition of yeast expressing Plasmodium Hsp90; inhibition, % at 9.4 µM; S. cerevisiae expressing PfHsp90, BacTiter-Glo ATP, 48 h; yeast lacking PDR1 and PDR3 efflux regulators; AID 504621; hit rate 0.32% among 310,000;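 active = every replicate shows inhibition above about 80%, whatever the replicate mean, limit read from the data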;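 also: 0% = DMSO neutral controls and 100% = 20 µM radicicol positive controls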
# SKKanGAS inh: SKKanGAS growth inhibition; S. pyogenes SKKanGAS, kanamycin growth, BacTiter-Glo, 6 h; inhibition, % at 7.5 µM; hit rate 1.3% among 300,000;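 active = mean replicate score, as percent of positive control median, at least 50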;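 also: strain carries kanamycin resistance gene driven by streptokinase promoter and grows in 40 µg/ml kanamycin; loss of luminescence reflects streptokinase promoter inhibition or plain growth inhibition; 0% = median of DMSO wells and 100% = positive control at its reference dose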
# TIM10 inh: TIM10 yeast growth inhibition; S. cerevisiae TIM10 strain growth, BacTiter-Glo luminescence, 24 h; AID 463195; hit rate 1.4% among 330,000; inhibition, % at 10 µM;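 active = inhibition of 40% or more at the single tested concentration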;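 also: wild-type TIM10 isogenic control strain grown at permissive 25 °C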
# tim10-1 inh: tim10-1 yeast growth inhibition; hit rate 2.2% among 330,000; AID 463190; S. cerevisiae tim10-1 ts strain growth, BacTiter-Glo, 24 h; inhibition, % at 20 µM;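 active = inhibition of at least 40%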;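 also: mutant grown at 25 °C; 0% = DMSO wells with yeast and 100% = wells holding no yeast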
# tim23-1 inh: tim23-1 yeast growth inhibition | inhibition, % at 20 µM | hit rate 1.3% among 330,000 | S. cerevisiae tim23-1 growth, BacTiter-Glo luminescence, 24 h | AID 463212;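 active = growth inhibition of the mutant yeast at or above 50%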;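 also: temperature-sensitive mutant grown at 25 °C; plate controls were DMSO-treated mutant yeast for no effect and medium wells lacking yeast for full effect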
# ATG4B inhibitor: blocks human ATG4B protease cleavage of LC3 substrate | ATG4B cleavage of LC3-PLA2, NBD-HPC fluorescence, 1 h | inhibition, % at 8.33 µM | AID 504462 | hit rate 0.51% among 340,000; in the data active = inhibition above about 40%
# Target sequence (Q9Y4P1 whole entry, looked up): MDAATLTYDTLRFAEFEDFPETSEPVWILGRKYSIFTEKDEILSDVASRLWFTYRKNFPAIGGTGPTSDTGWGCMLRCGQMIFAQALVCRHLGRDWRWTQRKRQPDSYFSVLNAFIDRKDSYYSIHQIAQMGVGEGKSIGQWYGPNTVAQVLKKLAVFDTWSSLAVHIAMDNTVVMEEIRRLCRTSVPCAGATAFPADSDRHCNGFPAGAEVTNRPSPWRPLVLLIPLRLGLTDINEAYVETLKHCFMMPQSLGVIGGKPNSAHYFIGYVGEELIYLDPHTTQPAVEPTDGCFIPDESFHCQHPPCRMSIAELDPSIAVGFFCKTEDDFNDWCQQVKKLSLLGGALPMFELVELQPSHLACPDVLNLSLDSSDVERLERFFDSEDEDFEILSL
# Starred values were filed as active, the others as inactive; · = no result shown. Hits are enriched below; roughly 4.7% of the tested compounds scored in any of these assays.
SMILES,PfHsp90 yeast 2,SKKanGAS inh,TIM10 inh,tim10-1 inh,tim23-1 inh,ATG4B inhibitor
C=CCn1c(=S)[nH]c2nc3c(cc2c1=O)CCCC3,-6.6,-6.1,-9.4,-10.0,9.1,-8.5
O=C(CNC(=O)c1ccccc1)OCc1cccc(Br)c1,3.6,-3.7,-19.8,-23.2,0.2,-5.2
CCCCN(CC)CCNC(=O)c1cc2c(=O)n(C)c3ccccc3c2n1C,-63.2,-9.9,9.5,21.9,11.7,1.2
O=C(Nc1nnc(-c2ccncc2)o1)c1ccc(Br)s1,-15.1,53.3*,-15.7,-1.7,5.9,-2.7
N#C/C(=C(/O)c1ccco1)c1nc2ccccc2s1,20.1,1.7,1.6,19.1,12.3,-8.3
Cc1cc(C)c2nc(NNC(=O)c3cc(-c4cccs4)nc4ccccc34)sc2c1,-202.8,88.6*,-12.1,37.4,41.8,-3.9
O=C1CNC(=O)N1c1ccc(Cl)cc1,8.8,-3.3,4.1,6.1,0.4,-4.6
c1ccc(-c2nc(NCc3ccco3)c3ccccc3n2)nc1,-40.9,95.5*,19.3,31.4,3.0,-8.5
COc1cc2oc3ccc(C#Cc4ccc(N)cc4)cc3c(=O)c2cc1OC,-30.6,77.5*,·,·,·,2.7
O=C(O)CSc1cc(NS(=O)(=O)c2ccc(Cl)cc2)c2ccccc2c1O,-12.5,1.1,·,·,·,-15.9
Cc1cccc(CSc2nc(N)c(C#N)c(-c3cccs3)c2C#N)c1,-2.7,58.7*,-12.3,15.6,-13.5,6.0
Cc1ccc(OCC(=O)NNC(=S)NC(=O)c2ccc(Br)o2)c(C)c1,-9.5,93.0*,-3.6,17.6,15.3,-4.5
CCn1nc(NS(=O)(=O)c2ccccc2)c2cc3ccccc3nc21,-26.9,5.6,2.8,27.6,23.0,0.0
O=C(Nc1ccc(Br)c2ccccc12)c1ccc2ccccc2c1O,14.7,99.6*,·,·,·,-9.4
COc1cc(C(C[N+](=O)[O-])c2c(N)n(C)c(=O)n(C)c2=O)ccc1O (stereo not given),-5.8,1.3,27.5,-3.6,47.6,-2.3
Clc1ccc2c(N/N=C/c3ccc(Br)cc3)ccnc2c1,11.8,112.6*,·,·,·,31.1
O=C(CNC(=O)C12CC3CC(CC(C3)C1)C2)OCc1cc(=O)n2cc(Br)ccc2n1,-23.9,2.8,4.4,23.2,22.8,-7.0
O=C(O)C(c1ccccc1)N1C(=O)/C(=C/c2cccs2)SC1=S (stereo not given),5.2,2.5,6.0,-12.4,16.2,11.9
O=S(=O)(Cc1cc(NCc2ccccc2)nc(-c2ccccn2)n1)c1ccccc1,-17.9,56.3*,-0.7,10.4,-14.9,6.8
COc1ccccc1Nc1nc(-c2ccc3c(c2)NC(=O)CO3)cs1,-3.0,11.2,29.2,22.8,4.0,-29.8
O=S(=O)(Nc1nccs1)c1ccc(Nc2nnc(-c3ccccc3)c3ccccc23)cc1,-3.4,103.2*,-7.5,18.9,-10.2,14.7
CC(=O)OCCNc1cc(Sc2nc3ccccc3[nH]2)c2nonc2c1[N+](=O)[O-],1.5,53.0*,·,·,·,0.1
O=C(COC(=O)C1CCCN1C(=O)C12CC3CC(CC(C3)C1)C2)c1ccc(Br)cc1 (stereo not given),-2.8,3.6,15.3,35.6,25.1,-10.7
COc1cc2oc3cc(C#Cc4ccc(N)cc4)ccc3c(=O)c2cc1OC,-3.2,58.1*,-0.4,-4.3,-5.3,-2.0
Oc1ccc(NC(=S)N=Nc2c(O)[nH]c3ccccc23)cc1,-33.2,7.3,3.9,0.6,5.7,-20.5
O=C1c2cc(F)ccc2-n2c1nc1ccccc1c2=O,89.6*,39.3,9.0,-10.8,30.2,2.1
CCOC(=O)c1ccc(-n2c(O)c(/C=N/NC(=O)C3COc4ccccc4O3)c3ccccc3c2=O)cc1 (stereo not given),-1.8,102.9*,10.3,20.5,-2.7,24.0
Cc1cccc(NC(=O)c2nc[nH]c2C(=O)N[C@@H](CCCCNC(=O)OC(C)(C)C)C(=O)OC(C)(C)C)c1,9.8,90.8*,20.7,11.0,18.0,-13.6
COc1ccc(C(=O)NCC2COc3ccccc3O2)cc1S(=O)(=O)N1CCOCC1 (stereo not given),19.6,·,8.1,7.1,9.0,2.8
Cc1ccc(OCC(=O)NNC(=S)NC(=O)c2cccs2)c(C)c1,-85.8,87.1*,-12.3,-6.8,-42.8,1.1

# Screens: PubChem BioAssay, several laboratories
